Hits are enriched below; roughly 2.4% of the tested compounds scored in any of these assays.
GLS inh = glutaminase GLS (human) inhibition; GLS enzymatic activity, qHTS titration; O94925; 410,000 compounds, 0.21% hits; Potency, µM (series often up to 45.5 µM), for inactives: at the highest dose activity change, negative = inhibition, hits mostly inhibitors; note: % is set by controls: 0 for no effect and ±100 for the full control effect
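Read-out is an Amplex red fluorescence increase coupled through glutamate oxidase and HRP, measured before and after 30 min room-temperature incubation. hKGA is in 45 mM KH2PO4 (pH 8.2) with 0.02% Tween-20; glutamine added as 1mM solution.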
Pol kappa inh-1 = DNA polymerase kappa (human) inhibition; Q9UBT6; purified Pol kappa, fluorescent DNA synthesis assay, 10 min; Potency, µM (series often up to 107 µM), inactives show at the highest dose activity, negative = inhibition, actives largely listed as inhibitors; 400,000 compounds, 0.53% hits; AID 588579; note: % is set by controls: 0 for no effect and ±100 for the full control effect
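Here, compound and 10 nM enzyme are combined for 15 min at room temperature; adding 50 nM substrate (final) starts DNA synthesis, tracked by fluorescence at 0 and 10 min against buffer-only wells.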
POLB inh = blocks human DNA polymerase beta activity; P06746; Pol beta primer extension/strand displacement, fluorescence kinetic; Potency, µM (series often up to 114 µM), without a hit: top-dose activity change, negative = inhibition, actives largely listed as inhibitors; 340,000 compounds, 1.3% hits; note: % is set by controls: 0 for no effect and ±100 for the full control effect
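Preincubation: enzyme (10 nM) with compound, 15 min, RT. Reaction: substrate added to 50 nM final. Reads: 0 and 10 min. Analysis: normalized, Hill fit.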
Pol eta inh-1 = blocks human DNA polymerase eta activity | recombinant Pol eta, fluorescent DNA replication assay | Potency, µM (series often up to 114 µM), for the others: top-dose activity change, negative = inhibition, most hits filed as inhibitors | AID 588591 | 390,000 compounds, 1.2% hits | Q9Y253; note: % is set by controls: 0 for no effect and ±100 for the full control effect
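Pol eta (10 nM) was preincubated with compounds for 15 min at room temperature, after which fluorescent replication substrate (50 nM final) was added to start the reaction. Fluorescence was read kinetically at 0 and 10 min.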
GCN5L2 inh = GCN5L2 (KAT2A) acetyltransferase inhibition. GCN5L2 HAT assay, ThioGlo1 CoA-SH fluorescence. Potency, µM (titrated, usually from 58.9 µM), without a hit: top-dose activity change, negative = inhibition, hits mostly inhibitors. Q92830. 390,000 compounds, 0.21% hits; note: % is set by controls: 0 for no effect and ±100 for the full control effect
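qHTS, 1536-well. 20nM enzyme, pH 7.5 HEPES/EDTA/Tween-20 buffer; 15 min compound preinc., RT. Start: 75uM H3(1-25), 70uM AcCoA, 50uM ThioGlo1. Read Ex340/Em540 at t=0 (autofluorescence flag) and t=20 min.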
POLI inh = blocks human DNA polymerase iota activity; Q9UNA4; Pol iota fluorescent replication assay, 10 min; Potency, µM (doses to about 115 µM), for the others: at the top dose activity, negative = inhibition, usual class: inhibitors; 390,000 compounds, 1% hits
Target sequence (Q9UNA4 whole entry, looked up): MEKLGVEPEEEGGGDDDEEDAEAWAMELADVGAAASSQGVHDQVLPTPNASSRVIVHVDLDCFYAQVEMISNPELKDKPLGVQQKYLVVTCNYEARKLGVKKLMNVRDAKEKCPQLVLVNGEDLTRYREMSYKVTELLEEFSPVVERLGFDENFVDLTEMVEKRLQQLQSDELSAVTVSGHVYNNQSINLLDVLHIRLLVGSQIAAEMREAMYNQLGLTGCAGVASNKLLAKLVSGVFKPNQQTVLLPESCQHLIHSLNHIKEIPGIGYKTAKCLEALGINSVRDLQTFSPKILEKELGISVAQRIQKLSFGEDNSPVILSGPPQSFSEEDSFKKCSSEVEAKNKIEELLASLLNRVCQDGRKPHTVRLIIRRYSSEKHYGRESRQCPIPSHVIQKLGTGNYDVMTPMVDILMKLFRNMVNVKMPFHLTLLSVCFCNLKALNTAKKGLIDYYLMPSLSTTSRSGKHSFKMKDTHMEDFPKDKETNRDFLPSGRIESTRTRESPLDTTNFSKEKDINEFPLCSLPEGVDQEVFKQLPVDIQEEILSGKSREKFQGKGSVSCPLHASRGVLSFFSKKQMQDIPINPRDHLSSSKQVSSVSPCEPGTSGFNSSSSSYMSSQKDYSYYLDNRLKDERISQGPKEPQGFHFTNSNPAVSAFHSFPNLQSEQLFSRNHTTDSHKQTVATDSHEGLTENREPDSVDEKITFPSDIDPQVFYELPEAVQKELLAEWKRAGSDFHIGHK
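Fluorescent replication assay read twice, at 0 min and 10 min after adding 50 nM (final) substrate. Enzyme (10 nM) and compounds were first incubated 15 min at room temperature; enzyme-free buffer wells were negative controls.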
TbPGK inh = TbPGK inhibition, hit validation; AID 686980; TbPGK coupled GAPDH assay, Kinase-Glo luminescence; shares compounds with Pol kappa inh-1; 500 compounds, 79% hits; Potency, µM (doses to about 57.5 µM), for the others: at the highest dose activity change, negative = inhibition, hits mostly inhibitors; note: % is set by controls: 0 for no effect and ±100 for the full control effect; nearly all actives have a fitted effect of over 65% in size
Pol iota confirm = Human Pol iota inhibitor confirmatory assay; shares compounds with Pol kappa inh-1; Pol iota primer extension, TAMRA/BHQ fluorescence; Potency, µM, hits mostly inhibitors; 1,500 compounds, 77% hits
Pol kappa inh-2 = Pol kappa (human) inhibition, cherry-pick confirmation | shares compounds with Pol eta inh-1 | purified Pol-kappa, fluorescent strand-displacement substrate | Potency, µM, most hits filed as inhibitors | 920 compounds, 76% hits | AID 720501
Pol eta inh-2 = Pol eta (human) inhibition, cherry-pick confirmation; 2,600 compounds, 64% hits; Potency, µM, most hits filed as inhibitors; AID 720502; shares compounds with Pol eta inh-1; Pol eta primer extension, TAMRA/BHQ fluorescence, 10 min
* hit, by the source's call; ? = inconclusive; . = no result shown; [ ] = remark or other dose. Calls come from the whole dose curve; as a rule, active = well fitted curve in the direction sought with a large enough effect; inconclusive = small, poorly fitted or top-dose-only effect, or another doubt; inactive = no such curve, though single readings can be large; an effect the other way counts as inactive or inconclusive. Potency is the fitted concentration of half-maximal effect.

SMILES	GLS inh	Pol kappa inh-1	POLB inh	Pol eta inh-1	GCN5L2 inh	POLI inh	Pol iota confirm	Pol kappa inh-2	Pol eta inh-2	others
CN(C)C(=O)COC(=O)c1ccc(S(=O)(=O)NCc2ccco2)cc1	?	?	25µM*	22µM*	0%	?	60*	.	38*
CN1N/C(=C\c2ccccc2)N=C2C(=O)N(C)C(=O)N=C21	.	?	.	.	.	-98%	2.7*	.	5.4*
CCNc1nc(NCC)n2c(SCC(=O)Nc3ccc(OC(F)F)cc3)nnc2n1	-3%	-12%	.	?	-1%	?	.	.	?
CCOCCCNC(=O)c1ccc2c(c1)NC(=O)C(CS(=O)(=O)Cc1ccc(F)cc1Cl)N2 (stereo not given)	-1%	-10%[60.1 µM]	-18%	-1%	-2%	?	.	.	.
Cc1ccc(/C=C2/C(=O)c3ccc(C(=O)O)cc3C2=O)o1	197%	5µM*	25µM*	4µM*	-3%	?	24*	11*	8.5*
O=C1Nc2ccccc2/C1=N\N=C\c1ccc(O)c(O)c1	?	5.6µM*	4.5µM*	3.2µM*	-2%	2.2µM*	?	.	17*
CCOc1ccc(Nc2ccc(N)c(S(=O)(=O)O)c2)cc1	?	32µM*	.	11µM*	.	11µM*	75*	75*	38*
CC(=O)Nc1sc2c(c1-c1nc3ccccc3s1)CNC2	.	.	.	.	.	.	.	.	?
O=C(COC(=O)c1ccc([N+](=O)[O-])o1)NC1CCCCC1	4%	-21%	.	?	-7%	79µM*	?	.	?
CCOC(=O)c1ccc(N/N=C/c2cc(Br)cc([N+](=O)[O-])c2O)cc1	2%	1%	-27%	25µM*	11%	100%	67*	.	?
Cc1cccc(C)c1NC(=O)CN1C(=O)S/C(=C\c2cccn2C)C1=O	6%	-18%	29%	0%	-7%	0%	.	.	.
O=C(CCCCCCCCC#CI)Oc1ccccc1	-8%	.	.	.	.	.	.	.	.
Cc1cccc2cc(C(c3nnnn3C(C)(C)C)N(Cc3ccco3)CC3CCCO3)c(=O)[nH]c12 (stereo not given)	?	45µM*	32µM*	7.9µM*	-9%	16µM*	17*	.	19*	TbPGK inh=1.8µM*
CN(C)CCCNC(=O)c1ccc(-c2cc(O)c3ncccc3c2)cc1	16%	-14%	.	-10%	-4%	-9%	47*	.	?
CN(C(=O)c1ccc2c(c1)N(Cc1ccccc1F)C(=O)c1ccccc1S2)C1CCCCC1	3%	-8%[60.1 µM]	1%	-16%	-4%	21%	.	.	.
O=[N+]([O-])c1ccc(C=NNC(=S)NN=Cc2ccc([N+](=O)[O-])cc2)cc1	-27%	25µM*	.	?	.	14µM*	19*	17*	43*
C=CC[n+]1cccc2cc(Br)ccc21	.	16%	.	.	.	52%	.	.	.
COc1cc(/C=C2\CC/C(=C\c3cc(OC)c(O)c(OC)c3)C2=O)cc(OC)c1O	14%	10µM*	4.5µM*	1.8µM*	-11%	2.8µM*	27*	.	9.5*
Cc1ccc(S(=O)(=O)c2cn(CC(=O)Nc3ccc4c(c3)OCO4)c3ccccc3c2=O)cc1C	-3%	-28%	4%	-2%	?	17%	.	.	.
CCC(=O)Nc1ccc(C(=O)COC(=O)c2nc3nccc(C)n3n2)cc1	?	?	.	3.5µM*	?	4µM*	17*	17*	27*
O=C1/C(=C/c2ccc(O)c(O)c2)Oc2cc(O)ccc21	8.9µM*	28µM*	-30%	20µM*	-16%	?	24*	.	34*
COc1cc(SC#N)ccc1N=Cc1c(C)[nH]n(-c2ccc(C)cc2C)c1=O	11%	2%	1%	-3%	.	?	.	.	.
O=C(N/N=C/C=C/c1ccccc1[N+](=O)[O-])c1ccncc1	-12%	6%	20%	-15%	0%	15%	.	.	.
COc1ccc(N2CCN(C(=O)c3cccc(NC(=O)c4nsc5ccccc45)c3)CC2)cc1	4%	-12%[60.1 µM]	6%	-12%	-9%	-7%	.	.	.
Cc1nc2ccccc2c(=O)n1/N=C/c1ccccc1O	9%	-1%	-119%	-20%	-12%	43%	.	.	.
SMILES	GLS inh	Pol kappa inh-1	POLB inh	Pol eta inh-1	GCN5L2 inh	POLI inh	Pol iota confirm	Pol kappa inh-2	Pol eta inh-2	others
O=C(O)c1cccc(N2C(=O)c3cc([N+](=O)[O-])cc4cc([N+](=O)[O-])cc(c34)C2=O)c1	?	22µM*	6.3µM*	4µM*	?	2.2µM*	42*	15*	24*	TbPGK inh=10µM*
O=C(COC(=O)c1ccc(Cl)c(S(=O)(=O)N2CCOCC2)c1)NCc1ccco1	-3%	0%	.	-6%	-4%	-10%	.	.	.
COc1ccc(C(=O)N/N=C/c2ccc(OC(=O)c3cccc4ccccc34)c([N+](=O)[O-])c2)cc1	3%	?	11µM*	?	45%	?	?	67*	.
O=C1c2cc(O)c(O)cc2OC(c2ccc(O)c(O)c2)C1O (stereo not given)	-23%	8.9µM*	.	14µM*	.	3.2µM*	38*	19*	27*
O=C(COc1ccccc1C(=O)Nc1ccccc1)Nc1cccc([N+](=O)[O-])c1	.	-18%	.	.	.	-12%	.	.	.
COC(=O)C1CCN(C(=O)c2cc(-c3ccco3)nc3ccccc23)CC1	?	22µM*	.	8.9µM*	8.9µM*	?	8.4*	9.5*	15*	TbPGK inh=13µM*

Source: PubChem BioAssay (National Center for Advancing Translational Sciences (NCATS))
